Sampled rows, rich in hits. Any-hit rate of the full collection: about 8%.
Lassa entry – inhibitors of Lassa virus binding or entry into cells | 4.1% of 18,000 active | Potency, µM (highest dose often 49.2 µM), hits mostly inhibitors | Lassa virus pseudotyped entry inhibition, cell-based qHTS
MARV entry inh – inhibitors of Marburg virus binding or entry into cells; Marburg virus pseudotype entry/binding inhibition, cell-based; Potency, µM (series often up to 49.2 µM), usual class: inhibitors; 6.5% of 18,000 active
Of the large screens only hits and unclear results are named; the others gave an inactive call. Calls come from the whole dose curve; tested in HEK293 cells.

CC(C)(C)NC[C@H](O)COc1ccccc1C1CCCC1	Lassa entry inconclusive, MARV entry inh 7.9µM
CCOC(=O)OC[C@H]1O[C@H](C#Cc2ccccc2)C=C[C@H]1OC(=O)OCC	none
COc1ccccc1-c1nc(NCc2ccccc2)c2ccccc2n1	Lassa entry 14µM, MARV entry inh 13µM
COC(=O)N[C@@H](C=Cc1ccccc1)C(C(=O)OC)=C(C)NCc1ccccc1	none
Cc1ccc(S(=O)(=O)N[C@@H](Cc2ccccc2)C(=O)CCl)cc1	Lassa entry 35µM, MARV entry inh inconclusive
C=C[C@@]1(C)CC[C@H](O)[C@H]2C(=O)CCC[C@H]21	none
Cc1scc2c1N(C(=O)CN1CCN(C)CC1)c1ccccc1NC2=O	none
CC(C)=CCCC(C)=CCN1C(=O)[C@]2(O[C@H](COc3ccccc3)CC3=CCCC32)c2c(Br)cccc21 (some centres undefined)	none
CC(=O)OC[C@H]1O[C@H](CC=NOCC[C@@H]2C=C[C@@H](OC(C)=O)[C@@H](COC(C)=O)O2)C=C[C@@H]1OC(C)=O	none
CN(CCO)C(=O)c1cn(C2CCN(Cc3ccc4ccccc4c3)CC2)nn1	none
C[N+](C)(CCOc1ccccc1)Cc1cccs1	none
C[C@]12[C@H](O)CC3C(CC[C@@H]4C[C@@H](O)CC[C@]34C)[C@@]1(O)CC[C@@H]2C1=CC(=O)OC1 (some centres undefined)	Lassa entry 1.1µM, MARV entry inh inconclusive
CCC(=O)c1ccc2c(c1)N(CCCN1CCN(CCO)CC1)c1ccccc1S2	Lassa entry 14µM, MARV entry inh 10µM
CCCCCCN1C[C@@H](O)[C@H](n2cc(-c3ccc(F)cc3)nn2)C[C@H]1c1ccc(C)cc1	MARV entry inh inconclusive
C[C@@H]1O[C@H](O[C@@H]2[C@H](C)O[C@H](O[C@@H]3[C@H](C)O[C@H](O[C@H]4CC[C@]5(C)[C@@H](CC[C@@H]6[C@H]5C[C@@H](O)[C@]5(C)[C@@H](C7=CC(=O)OC7)CC[C@]65O)C4)C[C@@H]3O)C[C@@H]2O)C[C@H](O)[C@@H]1O	Lassa entry 0.13µM, MARV entry inh 0.89µM
O=S(=O)(NCCNC/C=C/c1ccc(Br)cc1)c1cccc2cnccc12	MARV entry inh 13µM
CCCCCCN1C[C@@H](O)[C@H](n2cc(COC(=O)c3ccccc3)nn2)C[C@H]1c1ccccc1	none
COc1ccc(/C=C/C(=O)CC(=O)/C=C/c2cccc(O)c2OC)cc1O	Lassa entry 10µM, MARV entry inh 8.9µM
O=C(c1ccc(Br)cc1)N1[C@H](COCc2ccccc2)C=CS1(=O)=O	none
C[C@@H]1[C@@H](c2ccccc2)Cc2nc3ccccc3nc2C[C@H]1C(=O)N1CCCC1	none
CCCCCCN1C[C@@H](O)[C@H](n2cc(C3CC3)nn2)C[C@H]1c1ccc(C)cc1	none (no result: Lassa entry)
COCCN1C(=NCCc2cccnc2)NC(c2ccccc2)C(C(=O)OC)=C1C (centres undefined)	Lassa entry inconclusive
COc1ccc(COC(=O)NN=C2C[C@@H](O)[C@@H](O)[C@@H]3[C@H]4C(=O)N(Cc5ccccc5)C(=O)[C@@H]4CC[C@@H]23)cc1	Lassa entry inconclusive
COC(=O)C1=C(C(=O)OC)[C@@H]2N(C)c3ccccc3[C@@]23C[C@@H](C(=O)OC)N(C(=O)NCCBr)C3=N1	MARV entry inh inconclusive
C=CCCC1(CCC)C(=O)C(=C(O)c2ccccc2)C(=O)C(CCC)=C1OC (centres undefined)	none
CNC(=O)c1cc(Oc2ccc(NC(=O)Nc3ccc(Cl)c(C(F)(F)F)c3)cc2)ccn1	Lassa entry 7.9µM, MARV entry inh 13µM
CC(C)=CCN1CC[C@]2(C)c3cc(O)ccc3C[C@H]1[C@H]2C	MARV entry inh inconclusive
CCN1C(=NCCCCO)N[C@@H](CCc2ccccc2)[C@H](C(=O)OC)[C@H]1C	none
O[C@H]1[C@H]2c3cc4c(cc3CN3CCC(=C[C@@H]1O)[C@H]23)OCO4	none
CC(=O)c1ccc(-c2c(C)cc3oc(=O)cc(-c4ccccc4)c3c2C)cc1	Lassa entry inconclusive
CCN(CC)CCNC(=O)c1c(C)[nH]c(/C=C2\C(=O)Nc3ccc(F)cc32)c1C	Lassa entry inconclusive, MARV entry inh 8.9µM
c1ccc2nc3ccccc3cc2c1	MARV entry inh inconclusive
Nc1ccc(/C=C/c2ccc(N)cc2S(=O)(=O)O)c(S(=O)(=O)O)c1	MARV entry inh 25µM
CC(C)CNC(=O)c1cn(C2CCN(Cc3nc4ccccc4s3)CC2)nn1	MARV entry inh 2.8µM
COCCN1C(=O)N(C)C(c2ccccc2)C(C(C)=O)=C1C (centres undefined)	MARV entry inh inconclusive
CCCCCC(=O)N1C[C@@H](n2cc(-c3ccc(F)cc3)nn2)[C@H](O)C[C@H]1c1ccc(OC)cc1	none (no result: Lassa entry)
Cc1cccc(CNc2nc(-c3ccccc3CN(C)C)nc3ccccc23)c1	Lassa entry inconclusive, MARV entry inh 11µM
COc1cc(CC(C)N)c(OC)cc1Br (centres undefined)	Lassa entry inconclusive, MARV entry inh 18µM
CC1=C[C@@H]2c3cccc4[nH]cc(c34)C[C@H]2N(C)C1	none
CCN1C(=NCc2ccc(OC)cc2)NC(c2cccc(C(F)(F)F)c2)C(C(=O)OC)=C1C (centres undefined)	none
COc1cc(/C=C/C(=O)O)ccc1O	none
O=C(NCCCCc1ccccc1)c1cccc(NC(=O)c2ccccc2)c1	none
Cc1cccc(C(=O)N2CCC(=O)N([C@H](COCc3ccccc3)Cc3ccccc3)CC2)c1	Lassa entry inconclusive
O=C(OCc1cn([C@@H]2CN(C(=O)C3CCCCC3)[C@@H](c3ccccc3)C[C@@H]2O)nn1)c1ccccc1	MARV entry inh inconclusive
Cc1cccc(CNc2nc(-c3ccoc3)nc3ccccc23)c1	none
CN1CCN(CCC(=O)N2c3ccccc3Sc3ccc(C(F)(F)F)cc32)CC1	Lassa entry inconclusive, MARV entry inh 16µM
Nc1ncnc2c1ccn2[C@@H]1O[C@H](CO)[C@@H](O)[C@H]1O	Lassa entry 2.5µM, MARV entry inh 1.4µM
Fc1ccc([C@@H]2CCNC[C@H]2COc2ccc3c(c2)OCO3)cc1	Lassa entry inconclusive, MARV entry inh 5.6µM
C=CCOC(=O)C(C(C)=O)[C@@H](NC(=O)OC)c1cccc(C)c1 (some centres undefined)	MARV entry inh inconclusive
CC(C)(C)NCC(O)COc1ccc(NC(=O)NC2CCCCC2)cc1 (centres undefined)	none
C=CCN1CC[C@]23CCCC[C@H]2[C@H]1Cc1ccc(O)cc13	Lassa entry inconclusive, MARV entry inh 28µM
C#CCCCON=C1C[C@@H](O)[C@H](O)[C@H]2[C@@H]3C(=O)N(Cc4ccccc4)C(=O)[C@@H]3CC[C@H]12	none
